# Compound activity: PubChem, National Center for Advancing Translational Sciences (NCATS)
# Hits are enriched below; roughly 10% of the tested compounds scored in any of these assays.
# FLuc inh – blocks purified firefly luciferase enzyme activity | purified P. pyralis luciferase, luminescence, biochemical | 76,000 compounds, 2.5% hits | Potency, µM (series often up to 115 µM), actives largely listed as inhibitors; further: nearly all actives have a fitted effect of over 65% in size
#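 Purified P. pyralis luciferase (10nM final) in 50mM Tris acetate pH 7.5, 10mM Mg acetate, 0.01% Tween-20, 0.05% BSA with 10uM D-luciferin and 10uM ATP. Compounds titrated qHTS. Luminescence imaged on CCD.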
# HEK293 tox – cytotoxic compounds in HEK 293 cells; HEK 293 viability, ATP luminescence (CellTiter-Glo), 48-72 h; Potency, µM (top dose mostly 115 µM), inactives show at the highest dose activity change, negative = cytotoxicity, usual class: inhibitors; 94,000 compounds, 6.6% hits; AID 1345083; further: nearly all actives have a fitted effect of over 60% in size
#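 Viability of HEK 293 cells, plated at 250 cells/well, was judged by cellular ATP after compound treatment for 48 or 72 hr. Luminescence was imaged 10 min after CellTiter-Glo addition at room temperature.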
# hNpr1 antagonist – blocks ANP-stimulated signaling of human Npr1 receptor; HEK293 hNpr1 GloSensor cGMP, ANP-stimulated luminescence; Potency, µM (doses to about 46.3 µM), inactives show at the top dose activity change, negative = inhibition, usual class: inhibitors; P16066; 76,000 compounds, 1.6% hits; AID 1347048; calls by dose curve; further: nearly all actives have a fitted effect of over 60% in size
#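 Compound pre-incubated 30 min at room temperature on GloSensor-loaded HEK293 cells stably carrying hNpr1 and the pGS-40F cGMP biosensor. Stimulation uses hNppA at 0.1 nM final; luminescence is taken at baseline and 20 min post-agonist.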
# 3T3 cytotox – kills NIH 3T3 cells; NIH 3T3 viability, CellTiter-Glo ATP luminescence, 48-72 h; Potency, µM (doses to about 96.7 µM), inactives show at the top dose activity change, negative = cytotoxicity, most hits filed as inhibitors; 94,000 compounds, 4.3% hits; AID 1345082; further: nearly all actives have a fitted effect of over 55% in size
#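 ATP-dependent luminescence (CellTiter-Glo) served as the viability signal for NIH 3T3 cells treated with compound for 48 or 72 hr at 37 °C.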
# GPT2 inhibitor – blocks human glutamate pyruvate transaminase 2. 100,000 compounds, 0.25% hits. Potency, µM (doses to about 57.7 µM), without a hit: at the highest dose activity change, negative = inhibition, actives largely listed as inhibitors. Recombinant GPT2, coupled pyruvate oxidase/HRP Amplex Red fluorescence; further: nearly all actives have a fitted effect of over 60% in size
# Target sequence (Q8TD30 whole entry, looked up): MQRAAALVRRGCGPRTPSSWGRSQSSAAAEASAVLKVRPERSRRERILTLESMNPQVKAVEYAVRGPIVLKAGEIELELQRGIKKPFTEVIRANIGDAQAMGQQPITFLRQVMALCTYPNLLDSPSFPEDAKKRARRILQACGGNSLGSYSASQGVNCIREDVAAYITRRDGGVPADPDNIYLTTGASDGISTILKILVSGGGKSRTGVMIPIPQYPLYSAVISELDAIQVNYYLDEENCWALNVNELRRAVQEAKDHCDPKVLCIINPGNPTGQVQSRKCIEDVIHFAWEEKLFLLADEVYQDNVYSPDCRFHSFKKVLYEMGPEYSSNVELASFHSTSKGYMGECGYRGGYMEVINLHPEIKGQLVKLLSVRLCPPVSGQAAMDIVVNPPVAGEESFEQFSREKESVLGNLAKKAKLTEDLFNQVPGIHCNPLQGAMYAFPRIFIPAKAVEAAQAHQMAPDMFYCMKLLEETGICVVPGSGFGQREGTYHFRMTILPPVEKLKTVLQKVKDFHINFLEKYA
#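 Inhibition is scored from Amplex Red fluorescence generated when pyruvate oxidase and HRP act on pyruvate released by GPT2. Reactions contain 10ng/uL enzyme, 250uM a-KG and 2mM L-alanine and run 30 min at room temperature.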
# Active calls of the source: *; i = inactive; ? = inconclusive; nt = not tested or not shown; ! = repeats disagree; [ ] = dose if it differs, or a comment. Unless noted, the call rests on the fitted dose curve; in most records, active means well fitted curve in the direction sought with a large enough effect; inconclusive means small, poorly fitted or top-dose-only effect, or another doubt; inactive means no such curve, though single readings can be large; an effect the other way counts as inactive or inconclusive. On the % scale 0 is the no-effect control and ±100 the full control effect; potency means the concentration at half of the fitted maximal effect.
SMILES,FLuc inh,HEK293 tox,hNpr1 antagonist,3T3 cytotox,GPT2 inhibitor
c1cncc(CN2CCNc3cc(-c4cn[nH]c4)ncc3C2)c1,?,?,-1%[70.6 µM],i,i
CCOc1ncccc1C(=O)N1CCc2onc(-c3ccccc3F)c2C1,i,?,-19%,?,4%
Cc1ccc([S+](=O)([O-])NC2CCN(Cc3ccc(-c4ccsc4)cc3)C2)cc1 (centres undefined),nt,45µM*,nt,?,-1%
CC(C)c1ccc(OCc2nnc(C(=O)N3CCC[C@@H]3C)n2-c2cccnc2)cc1,i,?,-2%[70.6 µM],14µM*,i
COc1ccc(Nc2cnc3ccc(-c4ccc(OC)c(OC)c4)nn23)cc1,18µM*,?,-1%[70.6 µM],14µM*,i
O=C(Nc1ccc2c(c1)OCCO2)N1c2ccccc2CC1c1nc(C2CC2)no1 (centres undefined),13µM*,?,-18%,-26%,0%
Cc1ccc(NC(=O)N2CCC(CCNC(=O)c3n[nH]c4ccccc34)CC2)cc1F,?,79µM*,-16%,?,i
COCCOc1ncccc1-c1noc([C@@H]2CCCN2Cc2ccc(OC)cc2)n1,i,100µM*,3%[70.6 µM],-15%[174 µM],1%[88.5 µM]
CN1C[C@@H](NC(=O)Nc2ccccc2)C[C@H]1c1nc(Cc2ccccc2)no1,45µM*,?,-2%[70.6 µM],?,i
COC1CCN(CC2CCCCCN2C(=O)c2ccccc2F)CC1 (centres undefined),i,-3%,0%,-21%,1%
CN1CC2(CCN(Cc3cc(C#N)n(C)c3)CC2)CC(c2ccccc2)C1=O (centres undefined),i,-5%,13%,-3%,i[11.5 µM]
COc1ccc(NC(=O)c2ccc3c(c2)N(C)C2CCCN2C3=O)cc1OC (centres undefined),i,?,0%,-29%,i
Cc1nn2c(c1-c1ccccc1N1CCCC1)N(C(=O)C(C)C)CCC2,i,35µM*,6%[70.6 µM],?,i
CN(Cc1ccccc1)Cc1nnc(C(=O)N2CCC[C@@H]2c2ccc(Br)cc2)n1Cc1ccccc1,i,32µM*,-20%,18µM*,4%
COCCNC(=O)C1CCCN1Cc1cccc(-c2ccc(C)c(Cl)c2)c1 (centres undefined),nt,40µM*,nt,35µM*,nt
Fc1ccc(CN2CCOC[C@H]2c2ncc(-c3ccc(Cl)s3)[nH]2)cc1,i,79µM*,?,?,-12%[88.5 µM]
COCCN1CCOC[C@H]2CCN(C(=O)C3CCC3)C[C@H]21,i,22%,2%,i,-10%
COc1ccccc1Nc1ccnc(N2CCCC(C(=O)NCCc3ccccc3F)C2)n1 (centres undefined),nt,35µM*!,nt,?,-10%
Cc1ccc(NC(=O)N2C[C@@H](F)C[C@H]2C(=O)N2CCCCC2)cc1F,nt,-1%,nt,-2%,2%
CN(CCN1CCOCC1)C(=O)c1cc(COc2cccc(F)c2)[nH]n1,i,0%,8%,0%,i
CC1(Cc2ccc3c(c2)OCO3)CCCN(C(=O)CCCn2ccnc2)C1 (centres undefined),i,40µM*,-13%,?,-1%
COC(=O)c1ccc2nc(C[C@@H]3C[C@@H](C(C)C)[C@H](CNCc4ccccc4O)C=C3C)[nH]c2c1,i,22µM*,?,20µM*,i
CCOC(=O)C1(Cc2ccccc2F)CCCN(C(=O)C2=C(C)OCCO2)C1 (centres undefined),i,?,0%,-30%,i
COc1ccccc1CN1Cc2cc(NC(=O)c3ccc(OC)c(OC)c3)ccc2OC(C)C1=O (centres undefined),i,?,-5%,?,4%
COc1ccc(C(=O)N2C(C(=O)NCc3ccco3)COC23CCN(C(=O)CC(C)(C)C)CC3)cc1 (centres undefined),i,?,4%,-12%,0%
O=[S+]([O-])(NCC1CN(Cc2ccc3c(c2)CCO3)CC12CN(c1ccccc1)C2)c1ccccc1 (centres undefined),i,?,-14%,?,-6%
